# Assay results: PubChem BioAssay (NCATS)
# Values without a mark were called inactive. Results filed as inconclusive are left out. A call without a number means that no potency is given here. Active and inactive are the calls of the source. Calls come from the whole dose curve; as a rule, active = well fitted curve in the direction sought with a large enough effect; inconclusive = small, poorly fitted or top-dose-only effect, or another doubt; inactive = no such curve, though single readings can be large; an effect the other way counts as inactive or inconclusive.
# Experiments:
# [1] = biological target: Glutathione peroxidase 1 (Homo sapiens) (UniProt P07203); experiment: Primary qHTS Assay for Inhibitors of Recombinant Selenoprotein Glutathione Peroxidase 1 (GPX1) (AID 1845191); note: nearly all actives have a fitted effect of over 65% in size
# Glutathione peroxidase 1 (Homo sapiens), sequence (P07203 whole entry, looked up): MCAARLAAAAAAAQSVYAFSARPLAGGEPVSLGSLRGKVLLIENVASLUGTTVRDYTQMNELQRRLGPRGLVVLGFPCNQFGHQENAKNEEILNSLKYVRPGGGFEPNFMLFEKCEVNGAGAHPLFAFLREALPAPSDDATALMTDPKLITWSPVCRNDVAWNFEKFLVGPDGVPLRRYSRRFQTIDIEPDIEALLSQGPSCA
# Summary of the method: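 GR-coupled readout: NADPH consumption tracked by fluorescence, ex 340/em 450 nm, at t=0 and after 15 min at RT. Final mix 10 nM GPX1, 1 mM GSH, 0.5 mM CHP, 0.5 mM NADPH, 100 nM GR, 0.01% BSA, following 30 min enzyme–compound preincubation.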
# [2] = biological target: Phospholipid hydroperoxide glutathione peroxidase GPX4 (Homo sapiens) (UniProt P36969); experiment: Primary qHTS Assay for Inhibitors of Recombinant Selenoprotein Glutathione Peroxidase 4 (GPX4) (AID 1845192); note: nearly all actives have a fitted effect of over 65% in size; for activity change, negative = inhibition: series mostly up to about 50 µM
# Phospholipid hydroperoxide glutathione peroxidase GPX4 (Homo sapiens), sequence (P36969 whole entry, looked up): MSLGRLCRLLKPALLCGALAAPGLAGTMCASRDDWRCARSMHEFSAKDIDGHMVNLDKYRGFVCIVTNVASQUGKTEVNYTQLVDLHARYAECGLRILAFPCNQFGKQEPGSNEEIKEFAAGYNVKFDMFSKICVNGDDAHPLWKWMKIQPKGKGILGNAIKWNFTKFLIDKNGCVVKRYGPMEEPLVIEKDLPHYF
# Summary of the method: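 Steps: GPX4 plus compound, 30 min RT; add GR/GSH/NADPH master mix; start with cumene hydroperoxide; read 340/450 nm fluorescence at 0 and 15 min. Finals were 200 nM GPX4, 1 mM GSH, 0.5 mM CHP, 0.5 mM NADPH, 100 nM GR.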
# [3] = biological target: Luciferin 4-monooxygenase (Photinus pyralis) (UniProt P08659); experiment: Primary firefly luciferase (FLuc) qHTS assay for identification of artifact compounds. (AID 1845220); note: nearly all actives have a fitted effect of over 60% in size; note: potency is the fitted concentration of half-maximal effect; for activity change, negative = inhibition: series mostly up to about 54 µM
# Summary of the method: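 Titrated compounds were incubated 15 min at RT, protected from light, with luciferin and ATP at 10 uM; reaction started with 10 nM FLuc, luminescence imaged at 5 min, and concentration-response fitted by Hill equation.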
# [4] = Primary fluorescence-based thiol-reactive (MSTI) qHTS assay for identification of artifact compounds. (AID 1845221); note: nearly all actives have a fitted effect of over 65% in size; note: potency is the fitted concentration of half-maximal effect;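 for activity change, negative = thiol reactive: series mostly up to about 54 µM; thiol-reactive compounds lower the probe fluorescence signal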
# Summary of the method: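 Reactivity toward the thiol probe MSTI (4 uM) is scored by fluorescence at Ex/Em 525/598 nm after 1 h at room temperature. Acetyl-MSTI and MSTI define the activity scale.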
# [5] = tested on: Nanoluciferase (engineered Oplophorus gracilirostris luciferase); experiment: Primary Nanoluciferase (NLuc) qHTS assay for identification of artifact compounds. (AID 1845222);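 note: NLuc secreted into diluted conditioned medium of S16 cells; series mostly up to about 54 µM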
# Summary of the method: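 qHTS format, against NLuc in S16 cell-conditioned medium. Nano-Glo substrate 1:100 was added after 15 min at room temperature. Luminescence was taken after a further 5 min.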
# [6] = Primary redox qHTS assay for identification of artifact compounds. (AID 1845223)
# Summary of the method: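 Redox-cycling detection via DTT (250 uM final) oxidation coupled to Amplex Red (25 uM)/HRP (250 mU/mL) in HBSS. 15 min preincubation plus 30 min after DTT, room temperature. Ex/Em 525/598 nm; 4-parameter Hill fit against DMSO and 10 uM DA3003.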
SMILES,Potency [1],Potency [2],Potency [3],Potency [4],Potency [5],Potency [6],"activity, negative = inhibition [1]","activity change, negative = inhibition [2]","activity change, negative = inhibition [3]","activity change, negative = thiol reactive [4]","activity, negative = inhibition [5]",redox activity (% of DA3003) [6]
O=C(/C=C\c1ccc(O)cc1)N[C@@H](Cc1ccc(O)cc1)C(=O)O,inactive,inactive,inactive,6.56 µM (active),inactive,inactive,,,,,,
CC1=CCC(C(C)(C)O[C@@H]2O[C@H](CO[C@@H]3O[C@@H](C)[C@H](O)[C@@H](O)[C@H]3O)[C@@H](O)[C@H](O)[C@H]2O)CC1 (stereo partly specified),inactive,inactive,inactive,inactive,inactive,inactive,,,,,,
C[C@H]1CC[C@@H]2N(C1)C[C@@H]1[C@H]([C@@H](O)[C@H](O)[C@]3(O)[C@H]1C[C@@]14OC5(O)[C@@H](C[C@@H](O)[C@@H]31)[C@]4(C)CC[C@@H]5O)[C@]2(C)O,inactive,inactive,inactive,inactive,inactive,inactive,,,,,,
C=CC(C)(C)C12C=C(OC)C(=O)N3C(C(C)C)C(=O)NC31N(OC)c1ccccc12 (stereo unspecified),inactive,inactive,inactive,inactive,inactive,inactive,,,,,,
CC1=CC(=O)[C@]2(O[C@@H]3O[C@@H](C)[C@H](O)[C@@H](O)[C@H]3OC(=O)/C=C/c3ccccc3)C=CO[C@@H](O[C@@H]3O[C@H](CO)[C@@H](O)[C@H](O)[C@H]3O)[C@H]12,inactive,inactive,inactive,2.51 µM (active),inactive,inactive,,,,,,
COc1ccc(C(=O)Nc2ncc(-c3ccc(C(=O)O)cc3)s2)cc1,inactive,inactive,2.69 µM (active),inactive,inactive,inactive,,,,,,
CCC(O)(C(=O)OCc1ccccc1NC(=O)CCC(=O)O)C(C)O (stereo unspecified),inactive,inactive,inactive,inactive,inactive,inactive,,,,,,
CC(C)S(=O)(=O)NC[C@H](C)c1ccc(NC(=O)c2cc(F)cc(F)c2)cc1,inactive,inactive,inactive,inactive,inactive,inactive,,,,,,
CC(C)(C)NS(=O)(=O)c1cncc(-c2cc(F)c3nc(N)nn3c2)c1,inactive,inactive,inactive,inactive,inactive,inactive,,,,,,
CC1(C)CCCC2(C)C(C(=O)O)=CCC12 (stereo unspecified),inactive,inactive,inactive,inactive,inactive,inactive,,,,,,
CC(C)C[C@H](CC(=O)NO)C(=O)N[C@H](C(=O)N[C@@H](C)C(=O)NCCN)C(C)(C)C,,,,,,,-2.8% [at 9.52 µM],-8.26% [at 9.73 µM],-1.85% [at 11.6 µM],1.54% [at 11.5 µM],2.44% [at 11.6 µM],0.177% [at 11.5 µM]
O=C1NC(=O)C(c2cn3c4c(cccc24)CCC3)C1c1c[nH]c2ccccc12 (stereo unspecified),inactive,inactive,inactive,inactive,inactive,inactive,,,,,,
CC1OC2OC(=O)C3(C)CC4=C(CO)C5=C(CC(=O)C4(C)C(C1=O)C23)C(C)(C)OC(=O)C5 (stereo unspecified),inactive,inactive,inactive,inactive,inactive,inactive,,,,,,
COc1ccc2nc(S(=O)(=O)Cc3ncc(C)c(OC)c3C)[nH]c2c1,inactive,inactive,inactive,inactive,inactive,inactive,,,,,,
CCCn1c(=O)c2[nH]c(-c3ccc(OCC(=O)O)cc3)nc2n(CCC)c1=O,inactive,inactive,inactive,inactive,inactive,inactive,,,,,,
NC(=O)c1csc(C2OC(CO)C(O)C2O)n1 (stereo unspecified),inactive,inactive,inactive,inactive,inactive,inactive,,,,,,
C=CC[C@]12C[C@@H](OC)C(=O)C(OC)=C1O[C@@H](c1cc(OC)c3c(c1)OCO3)[C@@H]2C,inactive,inactive,inactive,inactive,inactive,inactive,,,,,,
COc1ccc([C@H]2CNC(=O)C2)cc1OC1CCCC1,inactive,inactive,inactive,inactive,inactive,inactive,,,,,,
CC(=O)N1CCc2ccc(O)c(OC3OC(COC4OCC(O)(CO)C4O)C(O)C(O)C3O)c2C1Cc1ccc(O)cc1 (stereo unspecified),inactive,inactive,inactive,inactive,inactive,inactive,,,,,,
CC(=O)O[C@@H]1[C@@H](OC(=O)/C=C/c2ccccc2)[C@@H](OC(C)=O)[C@H](O[C@H]2[C@@H]3C=CO[C@@H](O[C@@H]4O[C@H](CO)[C@@H](O)[C@H](O)[C@H]4O)[C@@H]3[C@@]3(CO)O[C@@H]23)O[C@H]1C,inactive,inactive,inactive,inactive,inactive,inactive,,,,,,
N=c1nc2n(cc1F)C1OC(CO)C(O)C1O2 (stereo unspecified),inactive,inactive,inactive,inactive,inactive,inactive,,,,,,

SMILES,Potency [1],Potency [2],Potency [3],Potency [4],Potency [5],Potency [6],"activity, negative = inhibition [1]","activity change, negative = inhibition [2]","activity change, negative = inhibition [3]","activity change, negative = thiol reactive [4]","activity, negative = inhibition [5]",redox activity (% of DA3003) [6]
Cc1cc(C(=O)N2CCCCc3ccccc32)ccc1CNC(=O)N1CCC[C@H]1C(=O)N(C)C,inactive,inactive,inactive,inactive,inactive,inactive,,,,,,
CC1(C)[C@@H](O)CC[C@]2(C)[C@H]3CC=C4[C@@H]5C[C@](C)(C(=O)O)CC[C@]5(C)CC[C@@]4(C)[C@]3(C)CC[C@@H]12,inactive,inactive,inactive,inactive,inactive,inactive,,,,,,
COc1ccc(-c2ccc(-c3cn(C(=O)N4CCCCC4c4ccccc4)nn3)cc2)cc1 (stereo unspecified),inactive,inactive,inactive,inactive,inactive,inactive,,,,,,
CCOc1cc(C)c(Cl)cc1S(=O)(=O)n1cnc2ccccc21,inactive,inactive,inactive,inactive,inactive,inactive,,,,,,
COC(=O)C[C@H]1C(C)(C)[C@H](OC(C)=O)C2CC3=C4CC(=O)O[C@@H](c5ccoc5)[C@]4(C)CCC3[C@@]1(C)C2=O (stereo partly specified),inactive,inactive,inactive,inactive,inactive,inactive,,,,,,
C[C@@H]1O[C@@H](O[C@H]2[C@H](O)[C@@H](O[C@@H]3O[C@H](CO)[C@@H](O)[C@H](O[C@@H]4O[C@H](CO)[C@@H](O)[C@H](O)[C@H]4O)[C@H]3O)[C@H](O[C@H]3CC[C@@]4(C)C(=CC[C@@H]5C4CC[C@@]4(C)C5C[C@@H]5OC6(CC[C@@](C)(CO[C@@H]7O[C@H](CO)[C@@H](O)[C@H](O)[C@H]7O)O6)[C@@H](C)[C@@H]54)C3)O[C@@H]2CO)[C@H](O)[C@H](O)[C@H]1O (stereo partly specified),,,,,,,-7.69% [at 9.52 µM],-8.14% [at 9.73 µM],-3.7% [at 11.6 µM],201% [at 11.5 µM],-0.894% [at 11.6 µM],7.08% [at 11.5 µM]
CCc1cc(CN2CC(C(=O)O)C2)sc1-c1noc(-c2ccc(Oc3ccccc3)cc2)n1,inactive,inactive,inactive,inactive,inactive,inactive,,,,,,
COc1cc2ncnc(N3CCC(Oc4cnc5ccccc5n4)C3)c2cc1OC (stereo unspecified),inactive,inactive,inactive,inactive,inactive,inactive,,,,,,
C[C@@H]1O[C@@H](O[C@@H]2[C@@H](O)[C@H](O[C@H]3[C@H](O[C@H]4CC[C@@]5(C)C(CC[C@]6(C)C5CC=C5[C@@H]7CC(C)(C)CC[C@]7(C(=O)O[C@@H]7O[C@H](CO)[C@@H](O)[C@H](O)[C@H]7O[C@@H]7O[C@@H](C)[C@H](O[C@@H]8O[C@@H](C)[C@H](O)[C@@H](O)[C@H]8O)[C@@H](O)[C@H]7O)CC[C@]56C)[C@@]4(C)CO)O[C@H](C(=O)O)[C@@H](O)[C@@H]3O)O[C@H](CO)[C@H]2O)[C@H](O)[C@H](O)[C@H]1O (stereo partly specified),,,,,,,-4.58% [at 9.52 µM],1.11% [at 9.73 µM],-1.57% [at 11.6 µM],155% [at 11.5 µM],0% [at 11.6 µM],1.07% [at 11.5 µM]
C=C1C(=O)O[C@H]2C1[C@H](OC(=O)/C(=C/CO)COC(=O)/C(C)=C/CO)CC(=C)[C@@H]1CC(=O)[C@@H](C)[C@@H]12 (stereo partly specified),inactive,inactive,inactive,inactive,inactive,inactive,,,,,,
C=CC(C)(O)CC[C@H]1C(=C)CCC2[C@](C)(C(=O)O)CCC[C@@]21C (stereo partly specified),inactive,inactive,inactive,inactive,inactive,inactive,,,,,,
C=C(C(=O)OC)C1C(O)CC2(C)C(O)CCC(=O)C2C1O (stereo unspecified),inactive,inactive,inactive,inactive,inactive,inactive,,,,,,
CC1(C)CCCC2(C)C1CC(=O)C13CC(CCC12)C(O)(CO)C3 (stereo unspecified),inactive,inactive,inactive,inactive,inactive,inactive,,,,,,
C=C(C)C1CCC(C)C12CC(O)C1(C)OC1C2OC(=O)C(N)CCC(=O)O (stereo unspecified),inactive,inactive,inactive,inactive,inactive,inactive,,,,,,
O=C1C=CC2OC(c3ccccc3)C(O)C2O1 (stereo unspecified),inactive,inactive,inactive,23.8 µM (active),inactive,inactive,,,,,,
O=C(Nc1nc2ccccc2n1CCc1ccccc1)c1ccccc1,inactive,inactive,inactive,inactive,inactive,inactive,,,,,,
O=C(c1ccccc1)c1ccc2nc(NC(=O)c3csc(C4CCN(c5ncnc6ccsc56)CC4)n3)[nH]c2c1,inactive,inactive,inactive,inactive,inactive,inactive,,,,,,
C=C1C(=O)O[C@@H]2[C@H]1CCC(C)=C1CCC(=O)O[C@]12C,inactive,inactive,inactive,18.9 µM (active),inactive,inactive,,,,,,
CC#CC(=O)N1CCC[C@H]1c1nc(-c2ccc(C(=O)Nc3ccccn3)cc2)c2c(N)nccn12,inactive,inactive,inactive,inactive,inactive,inactive,,,,,,
CC(=O)OC1CC2C3(C)CCC(OC(=O)CC(=O)O)C(C)(C)C3CCC2(C)C2(C)CCC(C3(C)CCC(=O)O3)C12 (stereo unspecified),inactive,inactive,inactive,inactive,inactive,inactive,,,,,,
